Data published in PMC5540273 (PLoS ONE, 2017).

Key:
Settings in all cases: concentration: 1 μM, replicates: in singlicate; n = 1
[1] = tested on: STK36
[2] = tested on: STK39
[3] = tested on: SYK
[4] = tested on: SgK110
[5] = tested on: T1, TAK1
T1 construct: gene MAP3K7

[6] = tested on: TAOK1
[7] = tested on: TAOK2
[8] = tested on: TAOK3
[9] = tested on: TBK1
[10] = tested on: TEC
[11] = tested on: TESK1
[12] = tested on: TGFBR1
[13] = tested on: TGFBR2
[14] = tested on: TIE1
[15] = tested on: T2, TIE2
T2 construct: gene TEK

[16] = tested on: TLK1
[17] = tested on: TLK2
[18] = tested on: TNIK
[19] = tested on: TNK1
[20] = tested on: TNK2
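Note: KINOMEscan kinase panel screen.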

COc1cc(Nc2nccc(N3CCC(NC(=O)Nc4cccc(C(C)=O)c4)C3)n2)cc(OC)c1OC (centres unmarked) [GSK1379753]
%Inh [1]: 30% | %Inh [2]: 0% | %Inh [3]: 28% | %Inh [4]: 0% | %Inh [5]: 0% | %Inh [6]: 0% | %Inh [7]: 0% | %Inh [8]: 0% | %Inh [9]: 28% | %Inh [10]: 0% | %Inh [11]: 1% | %Inh [12]: 0% | %Inh [13]: 0% | %Inh [14]: 27% | %Inh [15]: 1% | %Inh [16]: 0% | %Inh [17]: 0% | %Inh [18]: 0% | %Inh [19]: 21% | %Inh [20]: 19%

CCn1c(-c2nonc2N)nc2c(C#CC(C)(C)O)nc(OC[C@H](N)c3ccccc3)cc21 [GSK943949]
%Inh [1]: 0% | %Inh [2]: 5% | %Inh [3]: 2% | %Inh [4]: 0% | %Inh [5]: 18% | %Inh [6]: 64% | %Inh [7]: 27% | %Inh [8]: 3% | %Inh [9]: 0% | %Inh [10]: 0% | %Inh [11]: 0% | %Inh [12]: 9% | %Inh [13]: 0% | %Inh [14]: 0% | %Inh [15]: 0% | %Inh [16]: 2% | %Inh [17]: 0% | %Inh [18]: 4% | %Inh [19]: 0% | %Inh [20]: 8%

Cl.Cl.NCC(NCc1ccc(-c2ccnc3[nH]ccc23)s1)c1ccccc1 (centres unmarked) [GSK1321565]
%Inh [1]: 0% | %Inh [2]: 5% | %Inh [3]: 23% | %Inh [4]: 8% | %Inh [5]: 44% | %Inh [6]: 26% | %Inh [7]: 0% | %Inh [8]: 0% | %Inh [9]: 8% | %Inh [10]: 0% | %Inh [11]: 18% | %Inh [12]: 15% | %Inh [13]: 0% | %Inh [14]: 9% | %Inh [15]: 0% | %Inh [16]: 0% | %Inh [17]: 0% | %Inh [18]: 0% | %Inh [19]: 0% | %Inh [20]: 0%

COC(=O)Nc1nc2ccc(Oc3ccc(NC(=O)Nc4cc(C(F)(F)F)ccc4F)cc3)cc2n1C.Cl [GW692089]
%Inh [1]: 22% | %Inh [2]: 0% | %Inh [3]: 52% | %Inh [4]: 0% | %Inh [5]: 38% | %Inh [6]: 0% | %Inh [7]: 0% | %Inh [8]: 0% | %Inh [9]: 0% | %Inh [10]: 0% | %Inh [11]: 0% | %Inh [12]: 7% | %Inh [13]: 0% | %Inh [14]: 97% | %Inh [15]: 97.3% | %Inh [16]: 0% | %Inh [17]: 33% | %Inh [18]: 10% | %Inh [19]: 0% | %Inh [20]: 0%

O=C(Nc1cccc(Oc2ccc3nc(NC(=O)C4CC4)cn3n2)c1)c1ccccc1C(F)(F)F
%Inh [1]: 4% | %Inh [2]: 11% | %Inh [3]: 0% | %Inh [4]: 0% | %Inh [5]: 0% | %Inh [6]: 0% | %Inh [7]: 34% | %Inh [8]: 0% | %Inh [9]: 39% | %Inh [10]: 5% | %Inh [11]: 17% | %Inh [12]: 9% | %Inh [13]: 0% | %Inh [14]: 16% | %Inh [15]: 14% | %Inh [16]: 0% | %Inh [17]: 3% | %Inh [18]: 9% | %Inh [19]: 55% | %Inh [20]: 4%

Cc1ccc(C(=O)Nc2ccc(Nc3ccnc4cc(-c5nccs5)ccc34)cc2O)cc1.Cl [GW494702]
%Inh [1]: 35% | %Inh [2]: 0% | %Inh [3]: 5% | %Inh [4]: 15% | %Inh [5]: 0% | %Inh [6]: 0% | %Inh [7]: 0% | %Inh [8]: 0% | %Inh [9]: 0% | %Inh [10]: 0% | %Inh [11]: 15% | %Inh [12]: 40% | %Inh [13]: 0% | %Inh [14]: 16% | %Inh [15]: 5% | %Inh [16]: 0% | %Inh [17]: 0% | %Inh [18]: 36% | %Inh [19]: 46% | %Inh [20]: 96.9%

Cl.c1ccc(-c2ccc3c(Nc4ccc5[nH]ccc5c4)ccnc3c2)nc1 [GW440138]
%Inh [1]: 0% | %Inh [2]: 0% | %Inh [3]: 0% | %Inh [4]: 0% | %Inh [5]: 0% | %Inh [6]: 0% | %Inh [7]: 0% | %Inh [8]: 0% | %Inh [9]: 12% | %Inh [10]: 0% | %Inh [11]: 23% | %Inh [12]: 53% | %Inh [13]: 4% | %Inh [14]: 0% | %Inh [15]: 0% | %Inh [16]: 1% | %Inh [17]: 0% | %Inh [18]: 58% | %Inh [19]: 24% | %Inh [20]: 4%

CC(C)(C)c1ccc2nccc(Nc3cccc(O)c3)c2c1 [GW856795]
%Inh [1]: 0% | %Inh [2]: 14% | %Inh [3]: 0% | %Inh [4]: 0% | %Inh [5]: 23% | %Inh [6]: 100% | %Inh [7]: 0% | %Inh [8]: 59% | %Inh [9]: 14% | %Inh [10]: 12% | %Inh [11]: 0% | %Inh [12]: 42% | %Inh [13]: 88% | %Inh [14]: 0% | %Inh [15]: 2% | %Inh [16]: 12% | %Inh [17]: 0% | %Inh [18]: 0% | %Inh [19]: 19% | %Inh [20]: 0%

c1ccc(-c2n[nH]cc2Nc2ccnc3ccccc23)nc1 [GW694077]
%Inh [1]: 0% | %Inh [2]: 8% | %Inh [3]: 16% | %Inh [4]: 0% | %Inh [5]: 91.6% | %Inh [6]: 66% | %Inh [7]: 21% | %Inh [8]: 10% | %Inh [9]: 0% | %Inh [10]: 0% | %Inh [11]: 11% | %Inh [12]: 5% | %Inh [13]: 56% | %Inh [14]: 0% | %Inh [15]: 0% | %Inh [16]: 0% | %Inh [17]: 0% | %Inh [18]: 42% | %Inh [19]: 0% | %Inh [20]: 1%

O=C(Nc1cccc(-c2nn3ccccc3c2-c2ccnc(Nc3cccc(C(F)(F)F)c3)n2)c1)c1c(F)cccc1F [GSK292658]
%Inh [1]: 97.8% | %Inh [2]: 0% | %Inh [3]: 37% | %Inh [4]: 68% | %Inh [5]: 0% | %Inh [6]: 27% | %Inh [7]: 3% | %Inh [8]: 30% | %Inh [9]: 8% | %Inh [10]: 83% | %Inh [11]: 0% | %Inh [12]: 6% | %Inh [13]: 0% | %Inh [14]: 31% | %Inh [15]: 0% | %Inh [16]: 0% | %Inh [17]: 0% | %Inh [18]: 0% | %Inh [19]: 75% | %Inh [20]: 22%
